{"source": "the supplement of paper PMC6089552", "system": "A673/TR/shEF", "assay": "cell viability (LOESS-normalised, relative to median of negative controls) (log2 ratio); higher = more viable cells (less compound effect), active = hit call of the paper (over 3 MAD below the median)", "conditions": "treatment time: 72 h", "outline": "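A673/TR/shEF Ewing sarcoma cells were plated at 1,500 per well in 384-well plates and cultured with or without doxycycline, added 24 h before compounds, to induce EWS-FLI1 shRNA knockdown. Library compounds at two or more concentrations, alongside DMSO controls, were applied for three days. Cell viability was measured by CellTiter-Glo luminescence on an Envision reader. Readings were LOESS-corrected per plate, divided by the median of negative controls and log2-transformed, and hits were wells lying at least three median absolute deviations from the median of all screened wells.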", "key": {"[1]": {"conditions": "0.25 µM, library screen: screen1, EWS-FLI1 expression: high (no doxycycline)"}, "[2]": {"conditions": "0.25 µM, library screen: screen1, EWS-FLI1 expression: low (doxycycline-induced shRNA knockdown)"}, "[3]": {"conditions": "2.5 µM, library screen: screen1, EWS-FLI1 expression: high (no doxycycline)"}, "[4]": {"conditions": "2.5 µM, library screen: screen1, EWS-FLI1 expression: low (doxycycline-induced shRNA knockdown)"}}, "note": "In all, about 3,200 compounds went through this assay and about 300 (9.4%) showed activity. The list comes from a sample in which actives are over-represented; it also holds similar structures and randomly drawn compounds. Unmarked numbers belong to inactive results."}
{"smiles": "COc1cc2ccc(=O)oc2c(OC)c1OC", "values": [{"measurement": "cell viability (log2)", "setting": "[1]", "result": 0.24}, {"measurement": "cell viability (log2)", "setting": "[2]", "result": 0.119}, {"measurement": "cell viability (log2)", "setting": "[3]", "result": 0.156}, {"measurement": "cell viability (log2)", "setting": "[4]", "result": 0.115}]}
{"smiles": "CC(C)/C(O)=C1/C(=O)O[C@@H](c2ccoc2)[C@]2(C)C(O)[C@@H](O)[C@@]34OC5(C)OC67CC(C)(C(O)[C@]6(O)[C@@H](O)[C@]3(O5)C12)[C@H](CC(=O)O)[C@]74C", "note": "(stereo partly drawn)", "values": [{"measurement": "cell viability (log2)", "setting": "[1]", "result": 0.0599}, {"measurement": "cell viability (log2)", "setting": "[2]", "result": 0.0645}, {"measurement": "cell viability (log2)", "setting": "[3]", "result": 0.0749}, {"measurement": "cell viability (log2)", "setting": "[4]", "result": 0.047}]}
{"smiles": "COC(=O)C1=C(C)NC2=C(C(=O)CCC2)C1c1coc2ccccc2c1=O", "note": "(stereo not drawn)", "values": [{"measurement": "cell viability (log2)", "setting": "[1]", "result": 0.109}, {"measurement": "cell viability (log2)", "setting": "[2]", "result": 0.0579}, {"measurement": "cell viability (log2)", "setting": "[3]", "result": 0.125}, {"measurement": "cell viability (log2)", "setting": "[4]", "result": 0.0379}]}
{"smiles": "CC(=O)O[C@@H]1CC2C(C)(C)[C@@H](O)CC[C@]2(C)C2CC[C@@]3(C)[C@H](c4ccoc4)OC(=O)[C@H]4O[C@]43[C@@]21C", "note": "(stereo partly drawn)", "values": [{"measurement": "cell viability (log2)", "setting": "[1]", "result": 0.0735}, {"measurement": "cell viability (log2)", "setting": "[2]", "result": 0.138}, {"measurement": "cell viability (log2)", "setting": "[3]", "result": 0.203}, {"measurement": "cell viability (log2)", "setting": "[4]", "result": 0.158}]}
{"smiles": "CCOc1cc(/C=C2\\SC(=S)N(CCS(=O)(=O)O)C2=O)ccc1O", "values": [{"measurement": "cell viability (log2)", "setting": "[1]", "result": -0.00487}, {"measurement": "cell viability (log2)", "setting": "[2]", "result": 0.0852}, {"measurement": "cell viability (log2)", "setting": "[3]", "result": 0.0865}, {"measurement": "cell viability (log2)", "setting": "[4]", "result": 0.0812}]}
{"smiles": "CN1CCN(c2nc3ccccn3c(=O)c2/C=C2\\SC(=S)N(CCc3ccccc3)C2=O)CC1", "values": [{"measurement": "cell viability (log2)", "setting": "[1]", "result": -0.00293}, {"measurement": "cell viability (log2)", "setting": "[2]", "result": 0.00861}, {"measurement": "cell viability (log2)", "setting": "[3]", "result": 0.0344}, {"measurement": "cell viability (log2)", "setting": "[4]", "result": 0.124}]}
{"smiles": "C[C@H](CCC(=O)O)[C@H]1CC[C@H]2[C@@H]3CC[C@@H]4CCCC[C@]4(C)[C@H]3CC[C@]12C", "values": [{"measurement": "cell viability (log2)", "setting": "[1]", "result": 0.0641}, {"measurement": "cell viability (log2)", "setting": "[2]", "result": -0.0159}, {"measurement": "cell viability (log2)", "setting": "[3]", "result": 0.109}, {"measurement": "cell viability (log2)", "setting": "[4]", "result": -0.0358}]}
{"smiles": "C/C=C(/C)C(=O)O[C@H]1[C@H](OC(C)=O)[C@]2(CO)[C@H](O)C[C@]3(C)C(=CC[C@@H]4[C@@]5(C)CC[C@H](O[C@@H]6O[C@H](C(=O)O)[C@@H](O[C@@H]7O[C@H](CO)[C@@H](O)[C@H](O)[C@H]7O)[C@H](O)[C@H]6O[C@@H]6O[C@H](CO)[C@@H](O)[C@H](O)[C@H]6O)[C@](C)(CO)[C@@H]5CC[C@]43C)[C@@H]2CC1(C)C.C/C=C(\\C)C(=O)O[C@H]1[C@H](OC(C)=O)[C@@]2(CO)C(CC1(C)C)C1=CCC3[C@@]4(C)CC[C@H](O[C@@H]5O[C@H](C(=O)O)[C@@H](O[C@@H]6O[C@H](CO)[C@@H](O)[C@H](O)[C@H]6O)[C@H](O)[C@H]5O[C@@H]5O[C@H](CO)[C@@H](O)[C@H](O)[C@H]5O)[C@](C)(CO)C4CC[C@@]3(C)[C@]1(C)C[C@H]2O", "values": [{"measurement": "cell viability (log2)", "setting": "[1]", "result": 0.0112}, {"measurement": "cell viability (log2)", "setting": "[2]", "result": -0.0408}, {"measurement": "cell viability (log2)", "setting": "[3]", "result": 0.0934}, {"measurement": "cell viability (log2)", "setting": "[4]", "result": 0.0403}]}
{"smiles": "CC[C@]1(O)C[C@H]2CN(CCc3c([nH]c4ccccc34)[C@@](C(=O)OC)(c3cc4c(cc3OC)N(C=O)[C@H]3[C@@](O)(C(=O)OC)[C@H](OC(C)=O)[C@]5(CC)C=CCN6CC[C@]43[C@@H]65)C2)C1", "values": [{"measurement": "cell viability (log2)", "setting": "0.103 µM, library screen: screen3, EWS-FLI1 expression: high (no doxycycline)", "result": "-3.56 (active)"}, {"measurement": "cell viability (log2)", "setting": "0.103 µM, library screen: screen3, EWS-FLI1 expression: low (doxycycline-induced shRNA knockdown)", "result": "-0.748 (active)"}, {"measurement": "cell viability (log2)", "setting": "0.25 µM, library screen: screen2, EWS-FLI1 expression: high (no doxycycline)", "result": "-2.87 (active)"}, {"measurement": "cell viability (log2)", "setting": "0.25 µM, library screen: screen2, EWS-FLI1 expression: low (doxycycline-induced shRNA knockdown)", "result": "-0.436 (active)"}, {"measurement": "cell viability (log2)", "setting": "0.308 µM, library screen: screen3, EWS-FLI1 expression: high (no doxycycline)", "result": "-3.82 (active)"}, {"measurement": "cell viability (log2)", "setting": "0.308 µM, library screen: screen3, EWS-FLI1 expression: low (doxycycline-induced shRNA knockdown)", "result": "-0.668 (active)"}, {"measurement": "cell viability (log2)", "setting": "0.926 µM, library screen: screen3, EWS-FLI1 expression: high (no doxycycline)", "result": "-3.92 (active)"}, {"measurement": "cell viability (log2)", "setting": "0.926 µM, library screen: screen3, EWS-FLI1 expression: low (doxycycline-induced shRNA knockdown)", "result": "-0.728 (active)"}, {"measurement": "cell viability (log2)", "setting": "2.5 µM, library screen: screen2, EWS-FLI1 expression: high (no doxycycline)", "result": "-2.88 (active)"}, {"measurement": "cell viability (log2)", "setting": "2.5 µM, library screen: screen2, EWS-FLI1 expression: low (doxycycline-induced shRNA knockdown)", "result": "-0.517 (active)"}, {"measurement": "cell viability (log2)", "setting": "2.8 µM, library screen: screen3, EWS-FLI1 expression: high (no doxycycline)", "result": "-3.8 (active)"}, {"measurement": "cell viability (log2)", "setting": "2.8 µM, library screen: screen3, EWS-FLI1 expression: low (doxycycline-induced shRNA knockdown)", "result": "-0.704 (active)"}, {"measurement": "cell viability (log2)", "setting": "8.3 µM, library screen: screen3, EWS-FLI1 expression: high (no doxycycline)", "result": "-3.93 (active)"}, {"measurement": "cell viability (log2)", "setting": "8.3 µM, library screen: screen3, EWS-FLI1 expression: low (doxycycline-induced shRNA knockdown)", "result": "-0.847 (active)"}, {"measurement": "cell viability (log2)", "setting": "25 µM, library screen: screen3, EWS-FLI1 expression: high (no doxycycline)", "result": "-3.66 (active)"}, {"measurement": "cell viability (log2)", "setting": "25 µM, library screen: screen3, EWS-FLI1 expression: low (doxycycline-induced shRNA knockdown)", "result": "-0.84 (active)"}]}
